# Results reported in publication PMC5540273 (PLoS ONE, 2017).
# System: DAPK1
# 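Further: kd values determined as follow-up on hits from a single-replicate KINOMEscan panel screen.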
row,SMILES,Kd [µM]
1,COc1ccc(-c2nc3n(c2-c2ccncc2)CCC3)cc1 [SKF-104493],> 10
2,CC(=O)Nc1n[nH]c2ncc(-c3ccccc3)cc12 [SB-548492],> 10
3,Cl.Cl.c1ccc(-c2cc3ccncc3cc2OC2CCNCC2)cc1 [GSK1122999],0.3

# System: DAPK3
row,SMILES,Kd [µM]
1,Cn1cc(-c2ccc3c(c2)CCN3C(=O)Cc2cccc(C(F)(F)F)c2)c2c(N)ncnc21 [GSK2606414],> 10
2,FC(F)(F)c1ccc(-c2cc(-c3c[nH]nc3-c3ccccn3)ccn2)cc1 [GW599550],> 10
3,Cl.Cl.c1ccc(-c2cc3ccncc3cc2OC2CCNCC2)cc1 [GSK1122999],0.17
4,O=C(c1ccc(-c2cc(-c3c[nH]nc3-c3ccccn3)ccn2)cc1)N1CCCC1 [GW792479],> 10
